Reference: the supplement of paper PMC11732987, “Enantioselective OTUD7B fragment discovery through chemoproteomics screening and high-throughput optimisation” (Communications Chemistry, 2025)
A number with no mark means an inactive call.

Assays:
Test in all cases: log2 ratio of Biotin-Ahx-Ub-VS probe labelling (fragment/DMSO); higher = less target engagement (more negative = stronger competition), active = hit call of the paper (q ≤ 0.05, log2 ratio ≤ -1)
Details in all cases: compound concentration: 200 uM; treatment time: 3 h
[1] = target: T1, OTUD6B (UniProt Q8N6M0)
T1 sequence (whole entry): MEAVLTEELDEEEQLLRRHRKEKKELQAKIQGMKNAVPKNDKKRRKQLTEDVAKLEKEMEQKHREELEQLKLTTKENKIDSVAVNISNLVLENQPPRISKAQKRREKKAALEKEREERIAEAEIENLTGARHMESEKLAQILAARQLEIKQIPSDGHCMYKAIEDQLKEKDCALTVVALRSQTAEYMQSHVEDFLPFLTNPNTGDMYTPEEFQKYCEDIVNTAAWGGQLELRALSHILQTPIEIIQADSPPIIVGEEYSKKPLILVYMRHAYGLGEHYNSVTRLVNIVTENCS
Summary of the method: (§1)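 Labelling with Biotin-Ahx-Ub-VS (0.5 µM final, 1 h) followed a 3 h triplicate treatment of HEK293T lysate (495 µg per sample, Tris/CHAPS/IGEPAL buffer with protease inhibitors) with fragment at 200 µM or vehicle. Labelled DUBs were NeutrAvidin-enriched, digested with LysC and trypsin, and run by diaPASEF LC-MS/MS. The values, average log2 fragment/vehicle ratios by unpaired t-test, come from global-median-normalised Spectronaut label-free quantities. Proteins with ≥2 unique peptides were used.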

[2] = target: T2, OTUD7B (UniProt Q6GQQ9)
T2 sequence (whole entry): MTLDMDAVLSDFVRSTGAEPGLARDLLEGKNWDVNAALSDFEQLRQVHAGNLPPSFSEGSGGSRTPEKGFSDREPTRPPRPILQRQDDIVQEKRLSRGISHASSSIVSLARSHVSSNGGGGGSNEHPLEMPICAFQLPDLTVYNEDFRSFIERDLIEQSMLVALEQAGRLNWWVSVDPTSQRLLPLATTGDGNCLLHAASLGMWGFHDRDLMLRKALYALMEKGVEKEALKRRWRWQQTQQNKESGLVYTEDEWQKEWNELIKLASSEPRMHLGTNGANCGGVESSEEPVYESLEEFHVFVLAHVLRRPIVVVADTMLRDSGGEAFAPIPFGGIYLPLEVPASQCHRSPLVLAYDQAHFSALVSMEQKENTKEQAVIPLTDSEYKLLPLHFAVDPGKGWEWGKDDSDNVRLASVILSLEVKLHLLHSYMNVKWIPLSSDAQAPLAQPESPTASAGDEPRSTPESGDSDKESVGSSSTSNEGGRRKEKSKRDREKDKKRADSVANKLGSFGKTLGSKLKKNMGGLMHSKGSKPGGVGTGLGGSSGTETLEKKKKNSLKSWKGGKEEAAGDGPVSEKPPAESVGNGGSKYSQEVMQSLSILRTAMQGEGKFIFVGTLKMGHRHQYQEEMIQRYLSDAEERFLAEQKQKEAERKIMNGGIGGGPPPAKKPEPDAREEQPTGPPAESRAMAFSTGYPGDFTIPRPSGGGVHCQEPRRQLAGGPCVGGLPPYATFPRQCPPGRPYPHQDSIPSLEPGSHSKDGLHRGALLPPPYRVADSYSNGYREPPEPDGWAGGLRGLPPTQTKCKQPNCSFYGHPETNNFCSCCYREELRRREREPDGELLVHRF
Summary of the method: as §1

[3] = target: PRPF8 (UniProt Q6P2Q9)
Summary of the method: as §1

[4] = target: T3, PSMD7 (UniProt P51665)
T3 sequence (whole entry): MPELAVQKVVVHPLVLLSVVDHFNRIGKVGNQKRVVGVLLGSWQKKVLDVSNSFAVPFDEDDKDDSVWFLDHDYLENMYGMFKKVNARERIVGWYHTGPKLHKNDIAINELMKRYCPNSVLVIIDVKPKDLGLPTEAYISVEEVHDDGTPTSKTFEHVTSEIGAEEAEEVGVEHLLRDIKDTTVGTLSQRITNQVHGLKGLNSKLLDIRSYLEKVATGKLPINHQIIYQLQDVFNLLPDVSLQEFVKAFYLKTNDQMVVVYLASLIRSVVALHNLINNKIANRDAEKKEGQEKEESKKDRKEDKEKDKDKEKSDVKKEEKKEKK
Summary of the method: as §1

[5] = target: UCHL1 (UniProt P09936)
Chain of UCHL1 (P09936 whole entry, looked up): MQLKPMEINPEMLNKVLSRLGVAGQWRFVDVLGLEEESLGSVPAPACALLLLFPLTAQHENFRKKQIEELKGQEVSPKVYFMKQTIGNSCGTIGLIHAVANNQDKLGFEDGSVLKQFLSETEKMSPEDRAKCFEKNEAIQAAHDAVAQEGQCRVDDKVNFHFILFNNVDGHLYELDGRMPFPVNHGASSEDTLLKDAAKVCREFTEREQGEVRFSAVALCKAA
Summary of the method: as §1

[6] = target: T4, UCHL3 (UniProt P15374)
T4 sequence (whole entry): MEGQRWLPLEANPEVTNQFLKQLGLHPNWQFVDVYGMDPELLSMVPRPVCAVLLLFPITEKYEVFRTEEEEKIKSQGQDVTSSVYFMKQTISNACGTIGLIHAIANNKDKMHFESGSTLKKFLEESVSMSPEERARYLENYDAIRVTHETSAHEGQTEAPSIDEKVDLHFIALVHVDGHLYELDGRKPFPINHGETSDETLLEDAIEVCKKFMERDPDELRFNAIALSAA
Summary of the method: as §1

[7] = target: T5, UCHL5 (UniProt Q9Y5K5)
T5 sequence (whole entry): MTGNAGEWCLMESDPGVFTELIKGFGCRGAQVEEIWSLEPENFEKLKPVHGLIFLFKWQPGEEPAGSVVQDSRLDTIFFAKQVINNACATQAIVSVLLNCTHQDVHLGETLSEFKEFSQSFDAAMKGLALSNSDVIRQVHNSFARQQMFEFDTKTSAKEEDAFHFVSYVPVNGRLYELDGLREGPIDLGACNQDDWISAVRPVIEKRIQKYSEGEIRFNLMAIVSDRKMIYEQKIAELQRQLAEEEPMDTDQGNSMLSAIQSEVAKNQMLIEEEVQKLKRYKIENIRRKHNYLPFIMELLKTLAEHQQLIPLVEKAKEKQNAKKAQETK
Summary of the method: as §1

[8] = target: USP10 (UniProt Q14694)
Chain of USP10 (Q14694 whole entry): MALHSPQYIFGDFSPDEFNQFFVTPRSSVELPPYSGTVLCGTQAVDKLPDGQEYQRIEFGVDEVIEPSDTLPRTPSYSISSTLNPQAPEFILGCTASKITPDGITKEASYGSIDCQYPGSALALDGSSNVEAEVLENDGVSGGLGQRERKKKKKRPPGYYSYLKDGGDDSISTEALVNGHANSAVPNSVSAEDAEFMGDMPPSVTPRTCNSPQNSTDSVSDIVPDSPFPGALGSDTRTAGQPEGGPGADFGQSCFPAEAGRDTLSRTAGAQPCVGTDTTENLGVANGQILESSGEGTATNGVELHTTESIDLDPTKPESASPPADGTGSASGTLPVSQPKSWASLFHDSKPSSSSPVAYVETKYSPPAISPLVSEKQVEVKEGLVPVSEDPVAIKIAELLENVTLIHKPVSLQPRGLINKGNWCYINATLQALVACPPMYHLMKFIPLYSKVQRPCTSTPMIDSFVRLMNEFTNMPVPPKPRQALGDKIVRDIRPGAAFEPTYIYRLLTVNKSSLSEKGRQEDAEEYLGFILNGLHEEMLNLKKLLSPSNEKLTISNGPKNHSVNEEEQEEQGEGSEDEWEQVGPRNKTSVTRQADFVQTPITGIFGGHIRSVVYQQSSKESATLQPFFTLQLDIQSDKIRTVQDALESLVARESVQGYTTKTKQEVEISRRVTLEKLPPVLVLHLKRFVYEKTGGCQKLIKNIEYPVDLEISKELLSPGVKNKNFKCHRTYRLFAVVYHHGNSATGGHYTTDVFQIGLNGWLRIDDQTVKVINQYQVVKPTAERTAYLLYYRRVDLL
Summary of the method: as §1

[9] = target: T6, USP15 (UniProt Q9Y4E8)
T6 sequence (whole entry): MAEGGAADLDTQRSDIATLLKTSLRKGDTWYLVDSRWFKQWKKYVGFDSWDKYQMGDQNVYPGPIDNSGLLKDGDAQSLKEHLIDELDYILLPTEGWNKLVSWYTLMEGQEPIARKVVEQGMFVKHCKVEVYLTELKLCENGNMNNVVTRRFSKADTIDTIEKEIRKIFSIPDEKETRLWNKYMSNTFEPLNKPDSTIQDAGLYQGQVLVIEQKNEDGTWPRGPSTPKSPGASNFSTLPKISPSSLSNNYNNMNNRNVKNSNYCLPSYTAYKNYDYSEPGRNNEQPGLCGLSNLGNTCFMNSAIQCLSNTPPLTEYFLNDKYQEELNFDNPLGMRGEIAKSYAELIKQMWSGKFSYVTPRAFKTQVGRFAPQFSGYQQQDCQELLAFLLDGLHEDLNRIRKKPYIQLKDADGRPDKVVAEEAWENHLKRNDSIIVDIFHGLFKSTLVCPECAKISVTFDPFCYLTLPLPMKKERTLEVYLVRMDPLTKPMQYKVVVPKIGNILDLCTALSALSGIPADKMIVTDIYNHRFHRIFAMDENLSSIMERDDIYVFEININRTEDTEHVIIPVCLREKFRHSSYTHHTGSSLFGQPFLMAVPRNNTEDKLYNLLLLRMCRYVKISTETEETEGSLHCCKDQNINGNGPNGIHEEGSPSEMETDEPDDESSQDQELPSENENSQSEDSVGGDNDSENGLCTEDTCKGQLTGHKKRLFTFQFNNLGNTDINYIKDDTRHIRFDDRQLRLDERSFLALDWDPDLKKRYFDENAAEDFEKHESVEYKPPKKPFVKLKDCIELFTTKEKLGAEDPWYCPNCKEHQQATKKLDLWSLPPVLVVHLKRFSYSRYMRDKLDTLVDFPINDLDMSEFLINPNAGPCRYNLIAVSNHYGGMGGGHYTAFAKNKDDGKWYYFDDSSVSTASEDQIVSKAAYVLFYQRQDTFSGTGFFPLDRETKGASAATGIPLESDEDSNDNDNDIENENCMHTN
Summary of the method: as §1

[10] = target: USP16 (UniProt Q9Y5T5)
Chain of USP16 (Q9Y5T5 whole entry, looked up): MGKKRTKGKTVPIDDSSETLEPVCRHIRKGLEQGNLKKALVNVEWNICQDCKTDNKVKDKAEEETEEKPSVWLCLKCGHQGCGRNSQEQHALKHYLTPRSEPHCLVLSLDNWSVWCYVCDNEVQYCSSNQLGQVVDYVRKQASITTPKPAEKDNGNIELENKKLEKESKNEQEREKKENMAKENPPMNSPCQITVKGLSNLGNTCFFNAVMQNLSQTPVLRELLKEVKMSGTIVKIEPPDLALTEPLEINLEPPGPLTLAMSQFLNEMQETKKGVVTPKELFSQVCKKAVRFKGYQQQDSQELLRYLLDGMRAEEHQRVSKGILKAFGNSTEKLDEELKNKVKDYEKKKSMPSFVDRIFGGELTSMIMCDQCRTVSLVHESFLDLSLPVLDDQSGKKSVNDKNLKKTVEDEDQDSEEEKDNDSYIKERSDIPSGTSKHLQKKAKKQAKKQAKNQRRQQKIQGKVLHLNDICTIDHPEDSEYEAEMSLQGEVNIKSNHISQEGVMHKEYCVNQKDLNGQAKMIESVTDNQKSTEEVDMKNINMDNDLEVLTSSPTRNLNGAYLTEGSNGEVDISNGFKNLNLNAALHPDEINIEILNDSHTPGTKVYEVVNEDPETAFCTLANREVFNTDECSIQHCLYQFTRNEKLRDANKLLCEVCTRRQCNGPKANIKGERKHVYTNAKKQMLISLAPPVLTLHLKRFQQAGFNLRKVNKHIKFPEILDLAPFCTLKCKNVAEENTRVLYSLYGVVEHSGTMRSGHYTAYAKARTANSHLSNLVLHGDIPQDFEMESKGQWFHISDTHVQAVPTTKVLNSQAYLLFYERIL
Summary of the method: as §1

Row | SMILES | log2 ratio of Biotin-Ahx-Ub-VS probe labelling [1] | log2 ratio of Biotin-Ahx-Ub-VS probe labelling [2] | log2 ratio of Biotin-Ahx-Ub-VS probe labelling [3] | log2 ratio of Biotin-Ahx-Ub-VS probe labelling [4] | log2 ratio of Biotin-Ahx-Ub-VS probe labelling [5] | log2 ratio of Biotin-Ahx-Ub-VS probe labelling [6] | log2 ratio of Biotin-Ahx-Ub-VS probe labelling [7] | log2 ratio of Biotin-Ahx-Ub-VS probe labelling [8] | log2 ratio of Biotin-Ahx-Ub-VS probe labelling [9] | log2 ratio of Biotin-Ahx-Ub-VS probe labelling [10]
1 | CNC(=O)C1CCN(C(=O)CCl)CC1 | -0.163 | -0.121 | -0.218 | 0.12 | -0.544 | 0.53 | -0.0712 | -0.383 | -0.0196 | 0.31
2 | NC(=O)C1CCCCN1C(=O)CCl (stereo not given) | -0.175 | -1.65 (active) | -0.153 | -0.146 | -1.52 (active) | 0.215 | -0.42 | -0.0331 | -0.0982 | 0.0843
3 | O=C(CCl)N1CCCCC12CCOCC2 | -0.371 | -0.652 | -0.0698 | -0.183 | -2.07 (active) | -0.176 | -0.503 | -0.064 | -0.474 | -0.51
4 | Cl.O=C(CCl)N1CCCC(c2ncc[nH]2)C1 (stereo not given) | -0.0792 | -0.245 | -0.138 | -0.217 | -1.49 (active) | 0.271 | -0.164 | -0.028 | -0.0525 | -0.216
5 | Cc1n[nH]c2c1CN(C(=O)CCl)CC2 | -0.715 | -1.53 (active) | 0.0355 | -0.368 | -1.15 | -0.699 | -0.886 | -0.519 | -0.982 | -0.207
6 | COc1ccccc1C(C)NC(=O)CCl (stereo not given) | -0.401 | -0.997 | -0.14 | -0.451 | -1.47 (active) | -1.18 (active) | -0.318 | -0.0811 | -0.251 | -0.386
7 | O=C(CCl)N1CCN(C(=O)Nc2ccccc2)CC1 | 0.0713 | -0.112 | -0.00577 | 0.0846 | -1.33 (active) | -0.441 | 0.033 | -0.135 | -0.101 | 0.0643
8 | C[C@@H](NC(=O)CCl)c1cccc(C#N)c1 | -0.0614 | -1.42 (active) | 0.0368 | -0.233 | -1.24 (active) | 0.359 | -0.189 | -0.103 | -0.222 | 0.0341
9 | O=C(CCl)NCc1ccc2c(c1)OCO2 | 0.00826 | -0.843 | -0.215 | -0.228 | -1.36 (active) | -0.0636 | -0.325 | -0.00649 | -0.0739 | 0.0675
10 | O=C(CCl)NCc1noc(C2CC2)n1 | -0.344 | -0.572 | -0.106 | -0.219 | -1.67 (active) | 0.307 | -0.363 | -0.164 | -0.193 | -0.127
11 | Cc1ccc(CNC(=O)CCl)nc1C.Cl | 0.146 | -0.314 | 0.14 | -0.305 | -1.07 (active) | 0.499 | -0.0227 | -0.0933 | 0.144 | 0.174
12 | O=C(CCl)N1CCC(C(=O)N2CCCCCC2)CC1 | 0.0239 | -0.19 | 0.0601 | -0.0463 | -1.19 (active) | 0.241 | -0.191 | -0.0405 | -0.115 | -0.164
13 | CC(=O)C1CCCCN1C(=O)CCl (stereo not given) | 0.00453 | -0.279 | 0.0549 | 0.203 | -1.44 (active) | 0.181 | -0.0871 | -0.0595 | -0.162 | -0.109
14 | O=C(CCl)N1CCC(S(=O)(=O)c2ccc(F)cc2)CC1 | -0.129 | -0.758 | -0.03 | -0.129 | -1.14 (active) | 0.498 | -0.128 | -0.175 | -0.327 | 0.341
15 | O=C(CCl)NCC1(c2ccccc2)CC1 | -0.042 | -0.82 | -0.155 | -0.151 | -1.22 (active) | 0.255 | -0.245 | 0.00549 | -0.107 | 0.0406
16 | O=C(CCl)Nc1cccc2ncccc12 | -0.0779 | -1 (active) | -0.308 | -0.0733 | -1.25 (active) | 0.101 | -0.321 | 0.0543 | -0.178 | 0.52
17 | CC1(NC(=O)CCl)CCS(=O)(=O)C1 (stereo not given) | -0.893 | -1.2 (active) | -0.0055 | 0.0653 | -2.03 (active) | -0.392 | -0.974 | -0.235 | -0.845 | 0.0352
18 | CN1c2ccccc2C(NC(=O)CCl)CS1(=O)=O (stereo not given) | -0.0927 | -2.41 (active) | 0.0667 | -0.189 | -1.69 (active) | 0.316 | -0.387 | 0.128 | -0.212 | -0.411
19 | O=C(CCl)Nc1ccc(F)cc1Cl | -0.388 | -0.667 | 0.079 | -0.115 | -1.44 | -0.112 | -0.49 | -0.129 | 0.0309 | -0.265
